This is a sample that favours compounds with a hit; in the whole collection about 8% have one here.
LASV entry inh: inhibitors of Lassa virus binding or entry into cells | Lassa virus pseudotyped entry inhibition, cell-based qHTS | AID 720533 | Potency, µM (doses to about 49.2 µM), inactives show top-dose activity change, negative = inhibition, usual class: inhibitors | 18,000 compounds, 4.1% hits
MARV entry inh: inhibitors of Marburg virus binding or entry into cells; Marburg virus pseudotype entry/binding inhibition, cell-based; Potency, µM (series often up to 49.2 µM), for the others: at the highest dose activity change, negative = inhibition, most hits filed as inhibitors; 18,000 compounds, 6.5% hits; AID 720532
An asterisk follows results filed as active; u = inconclusive; x = no result shown; ! = not confirmed by another sample; [ ] = another dose, or the depositor's remark. Calls come from the whole dose curve; tested in HEK293 cells. % is set by controls: 0 for no effect and ±100 for the full control effect; potency is the fitted concentration of half-maximal effect.

SMILES	LASV entry inh	MARV entry inh
Nc1ccn([C@@H]2O[C@H](CO)[C@@H](O)C2O)c(=O)n1 (some centres not stated)	7.08µM*	5.01µM*
COc1ccccc1N1C(=O)[C@@H]2CSCCS(=O)(=O)N2C1=O	1.3%	15.3%
COc1ccccc1C=CC1=CC2(C)CC1(C)C(c1ccccc1OC)CC2=O (configuration not stated)	5.7%[8.59 µM]	-29.1%[8.59 µM]
COc1ccc(C2Sc3ccccc3N(CCN(C)C)C(=O)[C@@H]2OC(C)=O)cc1 (some centres not stated)	-27.7%	u
c1ccc(CCc2nc(-c3ccccc3)oc2NC2CCCCC2)cc1	-13.4%[8.59 µM]	-13.2%[8.59 µM]
COc1ccc(S(=O)(=O)NCc2nc(N3CCCC3)c3cccc(C)c3n2)cc1OC	-12.6%	u
CC(C)NC[C@@H](O)COc1cccc2ccccc12	-12.9%	u
CCC(C)CN1C(=O)NC(CCc2ccccc2)C(C(C)=O)=C1C (configuration not stated)	-9.6%[8.59 µM]	u
c1cc(CN2CCCCC2)cc(OCCCNc2nc3ccccc3s2)c1	u	15.8µM*
C[C@@]1(C(=O)O)NCCc2cc(O)c(O)cc21	-16.9%	8.91µM*
CCCCCCCCNCCS(=O)(=O)NCc1ccccc1OC	-7.8%	u
C[C@H](CO)NS(=O)(=O)c1cccc(Cl)c1F	14.1%	18.7%
CN(C)CCCN1c2ccccc2CCc2ccc(Cl)cc21	11.2µM*!	8.91µM*
CC(C)(C)c1ccc(O[C@@H]2[C@H](O)CO[C@H]2C=CC#Cc2ccccc2)cc1	7.3%[8.59 µM]	-15.8%[8.59 µM]
COC(=O)C1=C(C(=O)OC)[C@@H]2N(Cc3ccccc3)c3ccccc3[C@@]23C[C@@H](C(=O)OC)N(C(=O)Nc2ccccc2F)C3=N1	-20.0%[8.59 µM]	-13.0%[8.59 µM]
C[C@@](N)(C(=O)O)c1ccc(S(=O)(=O)O)cc1	4.4%	11.2%
CN(C)CCOC(c1ccc(Cl)cc1)c1ccccn1 (configuration not stated)	-6.1%	u
COC(=O)C1=C(C(=O)OC)[C@@H]2N(C)c3ccccc3[C@@]23C[C@@H](C(=O)OC)N(C(=O)Nc2cccc(C#N)c2)C3=N1	0.4%[8.59 µM]	27.4%[8.59 µM]
O=C(c1ccc(Cn2cnnn2)cc1)N1CCOc2ccc(C(O)C3CCCCC3)cc2C1 (configuration not stated)	u	-25.4%
CO/C1=C\C(C)=C\[C@@H](C)[C@@H](O)[C@@H](C)C/C(C)=C/C=C\[C@H](OC)C([C@@H](C)[C@@H](O)[C@H](C)[C@@]2(O)C[C@@H](O)[C@H](C)C(C(C)C)O2)OC1=O (some centres not stated)	0.0231µM*	0.0146µM*
COc1ccc(-c2nn3ncccc3c2-c2ccnc(Nc3ccc4c(c3)OCCO4)n2)cc1	u	7.05µM*
COCC(=O)Nc1cc(C(=O)N2CCc3c([nH]c4ccccc34)C2)cc2nc(-c3ccccc3)n(C)c12	-13.2%	-13.5%
OC[C@H]1O[C@H](c2ccccc2)C=C[C@H]1OCc1cccc(Br)c1	-18.8%[8.59 µM]	-11.4%[8.59 µM]
CC[C@@H]1OC(=O)[C@H](C)[C@H](O[C@@H]2C[C@](C)(OC)[C@H](O)[C@H](C)O2)[C@H](C)[C@H](O[C@@H]2O[C@@H](C)C[C@@H](N(C)C)[C@@H]2O)[C@](C)(O)C[C@H](C)C(=O)[C@H](C)[C@H](O)[C@]1(C)O	22.0%[17.8 µM]	0.8%[17.8 µM]
COc1ccc(/C=C/c2cc(OC)cc(=O)o2)cc1	8.91µM*	1.78µM*
SMILES	LASV entry inh	MARV entry inh
CN(CCc1ccc(Cl)c(Cl)c1)CCN1CCCCCC1	u	10µM*
C=C[C@@]1(C)CC[C@H](O)[C@H]2C(=O)CCC[C@H]21	10.9%[8.59 µM]	-27.8%[8.59 µM]
Cc1ccc2nc(NCCN)c3ncc(C)n3c2c1	u	7.94µM*
CC1(C)CC[C@]2(C(=O)O)CC[C@]3(C)C(=CCC4[C@@]5(C)CC[C@H](O)C(C)(C)C5[C@H](O)C[C@]43C)C2C1 (some centres not stated)	31.6µM*	0.9%
CCOC(=O)C1CCCCN1C(=O)c1ccc(-n2cc(NC(=O)c3cccnc3)cn2)cc1 (configuration not stated)	-0.3%	-14.1%
Cc1ccc(CN2[C@@H](C)[C@@H](C)Oc3c(Cl)cccc3[S+]2(=O)[O-])cc1	-7.3%	13.5%
CC1=C(/C=C/C(C)=C/C=C/C(C)=C/C=C/C=C(C)/C=C/C=C(C)/C=C/C(=O)[C@]2(C)CC(O)CC2(C)C)C(C)(C)CC(O)C1 (some centres not stated)	5.8%	8.1%
c1cc(-c2cnn3cc(-c4ccc(OCCN5CCCCC5)cc4)cnc23)ccn1	40.6%	12.6µM*
COc1ccc(COc2cc(-c3cccc(OC)c3)nc3ccc(NC(=O)c4ccc(Cl)cc4)cc23)cc1	-29.1%	-18.2%
NC12CC3CC(CC(C3)C1)C2	1.2%	31.6µM*!
C(=C\c1ccccc1)/CN1CCN(C(c2ccccc2)c2ccccc2)CC1	-25.4%[17.8 µM]	-11.1%[17.8 µM]
CN(C)Cc1ccccc1-c1nc(N2CCOCC2)c2ccccc2n1	-10.5%	17.8µM*
CS(=O)(=O)CCNCc1nc(-c2ccc3ncnc(Nc4ccc(OCc5cccc(F)c5)c(Cl)c4)c3c2)cs1	-7.4%	-15.4%
COC(=O)C1=C(C)N(CC2CC2)C(=O)NC1CCc1ccccc1 (configuration not stated)	8.6%[8.59 µM]	20.9%[8.59 µM]
COC(=O)c1c(C(=O)OC)c2c3cc(OC)c(OC)cc3ccn2c1C(=O)OC	x	23.4%[8.59 µM]

High-throughput results deposited in PubChem by National Center for Advancing Translational Sciences (NCATS).
